Results on seven targets are retold here after the supplement of paper PMC10849652.

Targets with a hit are over-represented here; the source holds about 7,900 in all. About 0.6% of all pairs of compound and target were hits. Unmarked numbers belong to inactive results.

Common to all, as to assay: log2 fold change, soluble protein after heating vs DMSO (PISA); higher = thermal stabilisation; K562 cells, 10 uM, 30 min; active = over 0.2 and 3.5 SD of the protein, either way, in both replicates (recomputed)
Compound in one experiment: C#Cc1cccc(Nc2ncnc3cc(OCCOC)c(OCCOC)cc23)c1 [erlotinib]
The procedure, abridged: (§1)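 Soluble protein was defined as the supernatant after 21,000xg for 90 min. It came from K562 cells at 2×10^6 cells/mL given 10 μM compound for 30 min, heated in aliquots for 3 min across 48°C-58°C, pooled, and extracted in PBS with 0.5% NP-40 at 4°C, and was quantified by TMTpro 16plex LC-MS/MS with equalised channel sums. Thermal stability against control samples, from duplicates, is reported as log2 fold change.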

Compound in experiment [1]: C/C(=N\NC(=O)C1=CC(=CC=C1)S(=O)(=O)N2CCOCC2)/C3=C(C=CC(=C3)Cl)O
The method, boiled down:
as §1

Compound in experiment [2]: C1=CC(=C(C=C1Cl)C2=NC3=NC=CN=C3C(=N2)NC4=CC=NC=C4)F
The method, boiled down:
as §1

Compound in experiment [3]: C1=CC(=CC=C1C2=NC3=C(N2)C=C(C=C3)C(=O)N)OC4=CC=C(C=C4)Cl
The method, boiled down: as §1

Compound in experiment [4]: C1=CC2=C(C=CC(=C2)/C=C\3/C(=O)NC(=NCC4=CC=CS4)S3)N=C1
The procedure, abridged: as §1

Compound in experiment [5]: C1=CC2=NC=CN=C2C=C1/C=C/3\C(=O)NC(=O)S3
The procedure, abridged:
as §1

Compound in experiment [6]: C1=CC=C(C=C1)C2=NC(=C(N2)C3=CC=NC=C3)C4=CC(=C(C=C4)Cl)O
The method, boiled down: as §1

Compound in experiment [7]: C1=CC=C2C(=C1)C3=NNC4=CC=CC(=C43)C2=O
The procedure, abridged: as §1

Compound in experiment [8]: C1CCN(C1)C(=O)NC2=CC=CC(=C2)NC3=NC=C(C(=N3)NCCC4=CN=CN4)Br
The method, boiled down:
as §1

Compound in experiment [9]: C1CN(CCC1(CC2=CC=C(C=C2)Cl)N)C3=NC=NC4=C3C=CN4
The method, boiled down:
as §1

Compound in the next experiment: C1COCCN1CCN2C3=CC=CC=C3N=C2NC(=O)C4=CC(=CC=C4)[N+](=O)[O-] [IRAK-1-4 Inhibitor I]
The method, boiled down: as §1

Compound in the next experiment: C=CC(=O)N1CCC[C@@H](n2nc(-c3ccc(Oc4ccccc4)cc3)c3c(N)ncnc32)C1 [ibrutinib]
The method, boiled down: as §1

Compound in experiment [10]: CC(=O)c1cnc2ccc(-c3cc(Cl)c(O)c(Cl)c3)nc2c1N[C@H]1CC[C@H](CN(C)C)CC1
The method, boiled down:
as §1

Compound in a further experiment: CC(C)(C)Cn1c(N)nc2ccc(-c3[nH]c(C(C)(C)C)nc3-c3ccc(F)cc3)nc21 [ralimetinib]
The procedure, abridged: as §1

Compound in experiment [11]: CC(C)(O)CC(=O)NCCn1ccc2ncnc(Nc3ccc(Oc4cccc(C(F)(F)F)c4)c(Cl)c3)c21
The procedure, abridged: as §1

Compound in experiment [12]: CC(C)C1=C2N=C(C=C(N2N=C1)NCC3=CC=CC=C3)NCCCCCCN
The method, boiled down:
as §1

Compound in experiment [13]: CC(C)C[C@@H](C=O)NC(=O)[C@H](CC(C)C)NC(=O)[C@H](CC(C)C)NC(=O)OCc1ccccc1
The method, boiled down: as §1

Compound in a further experiment: CC(C)N(C[C@H]1O[C@@H](n2cnc3c(N)ncnc32)[C@H](O)[C@@H]1O)[C@H]1C[C@@H](CCc2nc3cc(C(C)(C)C)ccc3[nH]2)C1 [pinometostat]
The method, boiled down:
as §1

Compound in experiment [14]: CC1=C(C(CC(=O)N1)C2=CC=C(C=C2)C(F)(F)F)C(=O)NC3=C(C=C4C(=C3)C=NN4)F
The procedure, abridged: as §1

Compound in experiment [15]: CC1=C(C2=C(C=C1)C(=O)C3=CC=CC=C3N2CCCN)C
The procedure, abridged: as §1

Sequence of UniProt Q9ULV3 (Q9ULV3 whole entry, looked up): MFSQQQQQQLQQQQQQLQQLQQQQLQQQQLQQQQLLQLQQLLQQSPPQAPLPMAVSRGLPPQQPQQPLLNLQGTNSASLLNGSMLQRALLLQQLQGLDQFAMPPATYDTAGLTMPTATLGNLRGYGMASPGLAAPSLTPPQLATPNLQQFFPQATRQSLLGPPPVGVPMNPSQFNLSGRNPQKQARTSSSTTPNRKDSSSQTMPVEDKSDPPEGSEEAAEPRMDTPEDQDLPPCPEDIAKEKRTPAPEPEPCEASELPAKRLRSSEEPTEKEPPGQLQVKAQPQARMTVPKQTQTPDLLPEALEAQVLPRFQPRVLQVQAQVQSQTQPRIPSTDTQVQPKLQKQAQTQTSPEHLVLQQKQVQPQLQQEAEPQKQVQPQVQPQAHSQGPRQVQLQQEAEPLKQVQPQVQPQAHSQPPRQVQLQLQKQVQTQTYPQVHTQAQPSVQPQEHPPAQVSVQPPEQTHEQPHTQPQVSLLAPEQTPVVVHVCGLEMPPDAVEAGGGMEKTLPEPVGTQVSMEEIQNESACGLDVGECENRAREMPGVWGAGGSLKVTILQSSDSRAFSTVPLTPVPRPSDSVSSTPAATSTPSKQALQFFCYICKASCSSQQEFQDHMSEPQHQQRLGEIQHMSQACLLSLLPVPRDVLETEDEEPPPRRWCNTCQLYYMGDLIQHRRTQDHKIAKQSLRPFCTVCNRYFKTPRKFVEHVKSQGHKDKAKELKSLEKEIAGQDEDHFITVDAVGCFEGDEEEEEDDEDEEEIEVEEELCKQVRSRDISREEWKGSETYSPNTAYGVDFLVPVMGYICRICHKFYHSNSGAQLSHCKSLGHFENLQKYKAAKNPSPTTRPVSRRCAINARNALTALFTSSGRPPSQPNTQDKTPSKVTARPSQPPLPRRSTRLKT
Sequence of UniProt Q8IWY9 (Q8IWY9 whole entry, looked up): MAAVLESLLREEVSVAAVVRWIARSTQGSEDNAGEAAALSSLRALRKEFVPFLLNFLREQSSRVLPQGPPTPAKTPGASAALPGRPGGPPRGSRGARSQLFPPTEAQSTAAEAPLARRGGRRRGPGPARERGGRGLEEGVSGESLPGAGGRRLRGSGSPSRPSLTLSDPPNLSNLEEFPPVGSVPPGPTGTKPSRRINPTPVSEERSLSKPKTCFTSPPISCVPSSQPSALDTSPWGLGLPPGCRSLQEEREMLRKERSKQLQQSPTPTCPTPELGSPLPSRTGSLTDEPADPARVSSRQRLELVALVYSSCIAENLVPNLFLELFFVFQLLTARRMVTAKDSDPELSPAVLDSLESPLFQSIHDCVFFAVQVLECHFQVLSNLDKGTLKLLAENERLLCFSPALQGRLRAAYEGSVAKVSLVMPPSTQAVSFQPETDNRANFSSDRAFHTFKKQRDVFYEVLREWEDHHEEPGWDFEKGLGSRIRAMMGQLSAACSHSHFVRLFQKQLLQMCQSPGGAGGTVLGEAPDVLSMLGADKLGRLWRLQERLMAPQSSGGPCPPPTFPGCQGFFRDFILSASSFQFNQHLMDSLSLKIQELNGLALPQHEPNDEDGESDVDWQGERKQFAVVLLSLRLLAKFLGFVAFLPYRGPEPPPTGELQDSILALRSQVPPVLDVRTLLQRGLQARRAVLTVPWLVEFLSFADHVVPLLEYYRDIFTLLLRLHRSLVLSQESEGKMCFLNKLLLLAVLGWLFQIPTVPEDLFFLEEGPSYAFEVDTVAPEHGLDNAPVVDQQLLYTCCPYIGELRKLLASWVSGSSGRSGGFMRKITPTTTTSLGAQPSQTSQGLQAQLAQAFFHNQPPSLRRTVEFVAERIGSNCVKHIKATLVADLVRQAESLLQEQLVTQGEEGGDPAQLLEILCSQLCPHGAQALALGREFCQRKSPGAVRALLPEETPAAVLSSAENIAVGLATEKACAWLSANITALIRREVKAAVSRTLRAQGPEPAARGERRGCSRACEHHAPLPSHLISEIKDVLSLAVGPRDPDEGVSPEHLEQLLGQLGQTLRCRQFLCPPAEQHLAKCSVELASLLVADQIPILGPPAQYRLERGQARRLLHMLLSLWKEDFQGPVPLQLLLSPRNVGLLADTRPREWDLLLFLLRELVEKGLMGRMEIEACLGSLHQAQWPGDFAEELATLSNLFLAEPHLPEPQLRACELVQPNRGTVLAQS
Sequence of UniProt P60033 (P60033 whole entry, looked up): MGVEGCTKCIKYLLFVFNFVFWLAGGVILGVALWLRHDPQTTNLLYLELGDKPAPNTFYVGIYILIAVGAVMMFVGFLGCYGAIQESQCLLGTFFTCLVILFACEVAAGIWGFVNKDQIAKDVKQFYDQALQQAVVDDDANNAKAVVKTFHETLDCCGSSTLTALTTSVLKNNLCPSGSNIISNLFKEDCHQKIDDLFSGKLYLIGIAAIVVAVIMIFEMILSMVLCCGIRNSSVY
Sequence of UniProt Q12873 (Q12873 whole entry, looked up): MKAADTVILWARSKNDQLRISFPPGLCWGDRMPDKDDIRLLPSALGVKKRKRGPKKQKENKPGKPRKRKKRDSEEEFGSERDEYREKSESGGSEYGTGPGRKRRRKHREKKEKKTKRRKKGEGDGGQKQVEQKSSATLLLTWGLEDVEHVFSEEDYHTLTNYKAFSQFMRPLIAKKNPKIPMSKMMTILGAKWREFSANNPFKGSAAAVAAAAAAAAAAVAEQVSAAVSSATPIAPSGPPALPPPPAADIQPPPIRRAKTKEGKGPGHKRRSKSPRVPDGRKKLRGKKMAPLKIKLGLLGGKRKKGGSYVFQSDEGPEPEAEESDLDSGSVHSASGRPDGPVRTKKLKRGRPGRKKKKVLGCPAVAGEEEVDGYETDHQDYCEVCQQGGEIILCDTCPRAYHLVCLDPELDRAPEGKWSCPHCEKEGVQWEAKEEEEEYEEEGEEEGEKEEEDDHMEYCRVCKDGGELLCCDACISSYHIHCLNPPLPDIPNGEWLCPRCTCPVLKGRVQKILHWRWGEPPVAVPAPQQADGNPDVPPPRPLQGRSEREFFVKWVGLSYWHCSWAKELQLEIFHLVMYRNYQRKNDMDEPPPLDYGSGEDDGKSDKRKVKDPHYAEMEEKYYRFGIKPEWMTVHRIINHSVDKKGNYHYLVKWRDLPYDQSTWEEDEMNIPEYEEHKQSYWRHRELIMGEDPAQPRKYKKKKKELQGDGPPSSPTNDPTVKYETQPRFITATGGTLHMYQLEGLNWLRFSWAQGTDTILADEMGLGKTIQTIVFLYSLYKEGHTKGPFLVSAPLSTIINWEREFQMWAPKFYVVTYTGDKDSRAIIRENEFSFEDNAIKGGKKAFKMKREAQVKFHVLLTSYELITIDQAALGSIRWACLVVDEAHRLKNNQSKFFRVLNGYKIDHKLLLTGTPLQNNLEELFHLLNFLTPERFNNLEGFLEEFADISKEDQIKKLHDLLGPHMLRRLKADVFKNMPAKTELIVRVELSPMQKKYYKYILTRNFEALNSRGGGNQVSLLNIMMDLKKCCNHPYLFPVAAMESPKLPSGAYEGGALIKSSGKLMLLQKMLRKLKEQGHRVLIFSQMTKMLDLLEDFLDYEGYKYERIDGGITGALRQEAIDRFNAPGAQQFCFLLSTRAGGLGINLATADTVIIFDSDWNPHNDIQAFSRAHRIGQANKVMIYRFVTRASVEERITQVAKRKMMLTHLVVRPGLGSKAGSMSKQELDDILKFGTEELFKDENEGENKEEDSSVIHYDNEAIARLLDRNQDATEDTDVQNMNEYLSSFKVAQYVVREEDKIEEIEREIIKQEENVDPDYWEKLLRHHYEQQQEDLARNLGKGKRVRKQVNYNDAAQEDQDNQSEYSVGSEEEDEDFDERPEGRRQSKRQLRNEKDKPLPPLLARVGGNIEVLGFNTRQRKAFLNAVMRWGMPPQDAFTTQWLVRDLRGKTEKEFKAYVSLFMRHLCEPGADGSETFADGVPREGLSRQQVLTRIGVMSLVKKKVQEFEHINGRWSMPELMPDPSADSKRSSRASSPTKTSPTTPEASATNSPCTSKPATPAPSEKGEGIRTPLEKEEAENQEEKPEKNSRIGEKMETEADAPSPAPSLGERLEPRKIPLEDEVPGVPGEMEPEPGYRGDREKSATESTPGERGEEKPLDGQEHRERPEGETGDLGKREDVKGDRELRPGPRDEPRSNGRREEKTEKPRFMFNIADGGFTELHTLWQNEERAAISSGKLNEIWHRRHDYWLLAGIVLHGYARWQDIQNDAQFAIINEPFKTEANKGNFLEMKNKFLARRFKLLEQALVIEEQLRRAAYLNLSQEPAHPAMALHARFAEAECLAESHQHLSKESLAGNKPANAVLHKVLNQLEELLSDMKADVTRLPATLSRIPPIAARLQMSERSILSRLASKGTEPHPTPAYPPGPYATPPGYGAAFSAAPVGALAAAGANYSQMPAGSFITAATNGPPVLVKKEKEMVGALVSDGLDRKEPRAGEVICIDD
Sequence of UniProt Q13137 (Q13137 whole entry, looked up): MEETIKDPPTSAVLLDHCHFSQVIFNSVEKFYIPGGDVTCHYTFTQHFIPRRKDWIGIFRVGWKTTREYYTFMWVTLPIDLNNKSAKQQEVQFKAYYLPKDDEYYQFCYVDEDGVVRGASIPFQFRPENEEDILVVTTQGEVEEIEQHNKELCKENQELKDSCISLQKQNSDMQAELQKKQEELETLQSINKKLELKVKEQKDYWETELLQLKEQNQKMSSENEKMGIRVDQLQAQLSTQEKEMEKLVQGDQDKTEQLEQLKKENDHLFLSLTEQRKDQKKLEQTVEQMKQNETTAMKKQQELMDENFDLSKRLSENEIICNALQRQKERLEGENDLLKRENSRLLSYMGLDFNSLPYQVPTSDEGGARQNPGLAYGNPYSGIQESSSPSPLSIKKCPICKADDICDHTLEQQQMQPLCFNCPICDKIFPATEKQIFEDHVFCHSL

Turning to CHD3 isoform 3 (UniProt Q12873), the log2 fold change in the experiment with erlotinib was -0.052; in experiment [1], 0.148; in experiment [2] it was 0.005; in experiment [3], -0.062; in experiment [4], 0; in [5], 0.034. Besides, the log2 fold change is 0.388 in [6]; -0.123 in experiment [7]; -0.125 in [8]; -0.093 in [9]; -0.052 with IRAK-1-4 Inhibitor I; -0.1 in the experiment with ibrutinib. Further, the log2 fold change in [10] is -0.284; in the experiment with ralimetinib it was 0.36; in experiment [11], -0.075; in experiment [12] it was -0.319; in experiment [13], 0.186; in the experiment with pinometostat, 0.071. For the same target, the results for the log2 fold change in experiment [14] and in [15] were 0.125 and -0.009, respectively.

On to CIZ1 (UniProt Q9ULV3), for which the log2 fold change in the experiment with erlotinib is 0.002; in [1], 0.024; in [2], 0.032; in experiment [3], 0.069; in [4], 0.009; in experiment [5] it was 0.083. For the same target, the log2 fold change in experiment [6] was -0.092; in [7], -0.085; in [8], 0.034; in [9], -0.016; with IRAK-1-4 Inhibitor I, 0.013; in the experiment with ibrutinib, -0.03. Moreover, the log2 fold change is -0.044 in [10]; 0.056 with ralimetinib; -0.056 in experiment [11]; 0.035 in [12]; 0.053 in experiment [13]; -0.02 with pinometostat. Moreover, the log2 fold change in [14] is -0.02; in [15] it was -0.248 (active).

For the target CD81 (UniProt P60033), the log2 fold change was -0.065 with erlotinib; 0.033 in experiment [1]; 0.059 in experiment [2]; 0.039 in experiment [3]; -0.065 in [4]; 0.059 in experiment [5]. Also, the log2 fold change in experiment [6] is 0.013; in [7], -0.043; in experiment [8], 0.098; in [9], 0.206; with IRAK-1-4 Inhibitor I, 0.027; in the experiment with ibrutinib, 0.007. The log2 fold change in [10] was -0.026; with ralimetinib it was -0.045; in experiment [11], -0.018; in experiment [12] it was 0.33; in experiment [13], -0.122; in the experiment with pinometostat, -0.05. Moreover, the log2 fold change in [14] was 0.004; in experiment [15] it was -0.01.

On to CNDP2 (UniProt Q96KP4), for which the log2 fold change with erlotinib was 0.035; in [1] it was -0.099; in experiment [2] it was 0.058; in [3] it was 0.022; in experiment [4], 0.091; in experiment [5], -0.024. Also, the log2 fold change in experiment [6] was 0.064; in experiment [7], 0.058; in experiment [8], 0.023; in experiment [9], 0.072; in the experiment with IRAK-1-4 Inhibitor I it was 0.098; in the experiment with ibrutinib, 0.002. Besides, the log2 fold change in [10] is -0.01; in the experiment with ralimetinib, 0.07; in [11] it was -0.005; in experiment [12], -0.011; in experiment [13], -0.029; with pinometostat it was -0.035. The log2 fold change in experiment [14] is -0.011; in experiment [15], 0.042.

For the target CALCOCO2 isoform 4 (UniProt Q13137), the log2 fold change with erlotinib is -0.081; in experiment [1], 0.018; in [2] it was -0.08; in [3], 0.059; in experiment [4], 0.022; in experiment [5], -0.043. The log2 fold change in experiment [6] is -0.003; in [7], -0.057; in [8] it was -0.016; in [9], -0.052; with IRAK-1-4 Inhibitor I, 0.004; with ibrutinib it was -0.016. For the same target, the log2 fold change in [10] was -0.09; with ralimetinib it was 0.045; in experiment [11] it was -0.005; in experiment [12], -0.599 (active); in experiment [13], 0.115; with pinometostat, 0.054. In addition, the values for the log2 fold change in [14] and in experiment [15] were 0.045 and -0.065, respectively.

Turning to COPS4 (UniProt Q9BT78), the log2 fold change is -0.002 with erlotinib; 0.061 in experiment [1]; 0.13 in experiment [2]; -0.004 in experiment [3]; 0.036 in experiment [4]; -0.006 in experiment [5]. In addition, the log2 fold change in [6] was 0.054; in experiment [7], 0.024; in experiment [8], -0.009; in [9], -0.002; in the experiment with IRAK-1-4 Inhibitor I it was 0.015; with ibrutinib, 0.043. Further, the log2 fold change in experiment [10] is 0.01; in the experiment with ralimetinib, -0.004; in [11], -0.014; in experiment [12] it was 0.009; in experiment [13], -0.008; in the experiment with pinometostat, -0.048. Further, the log2 fold change in experiment [14] was -0.019; in [15], 0.028.

For the target CDAN1 (UniProt Q8IWY9), the log2 fold change with erlotinib is -0.031; in experiment [1], 0.048; in experiment [2], -0.171; in experiment [3], -0.011; in experiment [4] it was 0.039; in experiment [5], 0.066. The log2 fold change is 0.019 in experiment [6]; -0.057 in experiment [7]; 0.109 in [8]; 0.03 in experiment [9]; 0.057 with IRAK-1-4 Inhibitor I; -0.001 with ibrutinib. For the same target, the log2 fold change in [10] was -0.044; in the experiment with ralimetinib, -0.036; in [11] it was -0.168; in experiment [12] it was -0.051; in experiment [13] it was -0.006; in the experiment with pinometostat, 0.026. The log2 fold change in [14] was 0.009; in experiment [15], -0.398 (active).
